Consider four compounds from PubChem BioAssay AID1159580 (chemical genetic matrix, 2015).

Molecules are shown by their SMILES. The campaign covered roughly 5,500 compounds. About 2,000 (36%) were called active. Inconclusive results (about 18%) are left out. The list shows a part of the results. Unmarked numbers belong to inactive results. Cut-off read from the data, not from the text of the source: active = normalized growth mostly below about 0.91 (no sharp cut-off); inconclusive = no clear call, values can overlap the other calls; inactive = mostly above about 0.92.

The nature of the experiment: chemical genetic growth profiling, strain panel (AID 1159580).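 Note: tested at 20 µM; growth read once vehicle control cultures reached saturation at 30 °C; 1 = growth at the plate median or of vehicle wells; lower values mean less growth of the strain.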 As to conditions: growth OD.
[1] abbreviates: S. cerevisiae deletion strains, locus YAL040C, strain CLN3, stronger effect = lower value.
[2] abbreviates: S. cerevisiae deletion strains, locus YCL061C, strain MRC1 (second series), stronger effect = lower value.
The mark [3] stands for this setting: S. cerevisiae deletion strains, locus YDR363W, strain ESC2, stronger effect = lower value.
[4] abbreviates: S. cerevisiae deletion strains, locus YER002W, strain NOP16, stronger effect = lower value.
[5] abbreviates: S. cerevisiae deletion strains, locus YGR078C, strain PAC10, stronger effect = lower value.
Setting [6] is: S. cerevisiae deletion strains, locus YGR229C, strain SMI1, stronger effect = lower value.
Where [7] appears, read: S. cerevisiae deletion strains, locus YJR075W, strain HOC1, stronger effect = lower value.
Setting [8] is: S. cerevisiae deletion strains, locus YNL128W, strain TEP1, stronger effect = lower value.
The mark [9] stands for this setting: S. cerevisiae deletion strains, locus YNL153C, strain GIM3, stronger effect = lower value.
Setting [10] is: S. cerevisiae deletion strains, locus YNL175C, strain NOP13, stronger effect = lower value.
Setting [11] is: S. cerevisiae deletion strains, locus YNL197C, strain WHI3, stronger effect = lower value.
[12] abbreviates: S. cerevisiae deletion strains, locus YNL224C, strain SQS1, stronger effect = lower value.
Where [13] appears, read: S. cerevisiae deletion strains, locus YNL322C, strain KRE1, stronger effect = lower value.
Where [14] appears, read: S. cerevisiae deletion strains, locus YOR083W, strain WHI5 (second series), stronger effect = lower value.
The mark [15] stands for this setting: S. cerevisiae deletion strains, locus YPL055C, strain LGE1, stronger effect = lower value.
Setting [16] is: S. cerevisiae deletion strains, locus YPL241C, strain CIN2, stronger effect = lower value.
Setting [17] is: S. cerevisiae deletion strains, locus YAL013W, strain DEP1, stronger effect = lower value.
[18] abbreviates: S. cerevisiae deletion strains, locus YDR150W, strain NUM1, stronger effect = lower value.
[19] abbreviates: S. cerevisiae deletion strains, locus YMR263W, strain SAP30, stronger effect = lower value.
The mark [20] stands for this setting: S. cerevisiae deletion strains, locus YBR229C, strain ROT2, stronger effect = lower value.
[21] abbreviates: S. cerevisiae deletion strains, locus YDL101C, strain DUN1, stronger effect = lower value.
The mark [22] stands for this setting: S. cerevisiae deletion strains, locus YEL061C, strain CIN8, stronger effect = lower value.
The mark [23] stands for this setting: S. cerevisiae deletion strains, locus YHR030C, strain SLT2, stronger effect = lower value.
Setting [24] is: S. cerevisiae deletion strains, locus YHR087W, strain rtc3, stronger effect = lower value.
The mark [25] stands for this setting: S. cerevisiae deletion strains, locus YJL187C, strain SWE1, stronger effect = lower value.
[26] abbreviates: S. cerevisiae deletion strains, locus YJR043C, strain POL32, stronger effect = lower value.
[27] abbreviates: S. cerevisiae deletion strains, locus YLR039C, strain RIC1, stronger effect = lower value.
[28] abbreviates: S. cerevisiae deletion strains, locus YLR058C, strain SHM2 (second series), stronger effect = lower value.
The mark [29] stands for this setting: S. cerevisiae deletion strains, locus YLR085C, strain ARP6, stronger effect = lower value.
[30] abbreviates: S. cerevisiae deletion strains, locus YLR262C, strain YPT6, stronger effect = lower value.
The mark [31] stands for this setting: S. cerevisiae deletion strains, locus YML094W, strain GIM5, stronger effect = lower value.
The mark [32] stands for this setting: S. cerevisiae deletion strains, locus YMR219W, strain ESC1, stronger effect = lower value.
Setting [33] is: S. cerevisiae deletion strains, locus YNL298W, strain CLA4 (second series), stronger effect = lower value.
The mark [34] stands for this setting: S. cerevisiae deletion strains, locus YNR030W, strain Alg12, stronger effect = lower value.
Setting [35] is: S. cerevisiae deletion strains, locus YPR135W, strain CTF4, stronger effect = lower value.

For the compound `CC1(C(=O)O)C2CCC(O2)C1(C)C(=O)O` (configuration not stated), the normalized growth was 0.902 under setting [1]; 0.984 under setting [2]; 0.982 under setting [3]; 0.914 (active) under setting [4]; 0.985 under setting [5]; 1 under setting [6]. In addition, the normalized growth under setting [7] was 1.03; the normalized growth under setting [8] is 0.943; the normalized growth under setting [9] was 0.886; the normalized growth under setting [10] was 0.904 (active); the normalized growth under setting [11] is 0.884 (active); the normalized growth under setting [12] is 0.914 (active). The normalized growth under setting [13] is 0.989, the normalized growth under setting [14] is 0.833 (active), the normalized growth under setting [15] is 1.04 and the normalized growth under setting [16] is 0.97.

As for `O=C(O)C1C2CCC(O2)C1C(=O)O` (configuration not stated), the normalized growth was 1.04 under setting [17]; 0.983 under setting [1]; 1 under setting [2]; 1 under setting [18]; 1 under setting [3]; 0.996 under setting [4]. Besides, the normalized growth is 0.985 under setting [5]; 1.02 under setting [7]; 0.995 under setting [19]; 1 under setting [9]; 1.01 under setting [10]; 0.998 under setting [11]. In addition, the normalized growth is 1.02 under setting [12], 1.06 under setting [14] and 1.06 under setting [15].

Take `CCOC(=O)c1cc(C)nc(Sc2ccccc2)c1C#N`: the normalized growth by setting is: under setting [17], 0.931 (active); under setting [20], 0.889 (active); under setting [21], 0.897 (active); under setting [18], 0.852; under setting [22], 0.917; under setting [5], 0.763 (active). The normalized growth is 0.841 under setting [23]; 0.787 (active) under setting [24]; 0.854 (active) under setting [25]; 0.91 (active) under setting [26]; 0.573 (active) under setting [7]; 0.898 (active) (S. cerevisiae deletion strains, locus YKL190W, strain CNB1, stronger effect = lower value). Besides, the normalized growth was 0.895 under setting [27]; 0.858 (active) under setting [28]; 0.787 under setting [29]; 0.86 under setting [30]; 0.917 under setting [31]; 0.877 (active) under setting [32]. Further, the normalized growth is 0.907 (active) under setting [19]; 0.754 (S. cerevisiae deletion strains, locus YMR307W, strain GAS1, stronger effect = lower value); 0.916 (active) under setting [9]; 0.785 (active) under setting [33]; 0.885 (active) under setting [13]; 0.746 (active) under setting [34]. The normalized growth is 0.844 under setting [15], 0.83 (active) under setting [16] and 1.12 under setting [35].

On to `CCOC(=O)COc1nc(-c2cccs2)cc(C(F)(F)F)c1C#N`, for which the normalized growth reads like this: under setting [17], 0.995; under setting [20], 0.97; (S. cerevisiae deletion strains, locus YCL061C, strain MRC1, stronger effect = lower value) 1; under setting [21], 0.963; under setting [18], 0.975; under setting [22], 0.975. Besides, the normalized growth runs as follows: under setting [5], 0.978; under setting [6], 0.989; under setting [23], 0.827; under setting [24], 0.961; under setting [25], 0.966; under setting [26], 1.01. The normalized growth is 0.979 under setting [7]; 0.946 under setting [27]; 0.972 under setting [28]; 0.949 under setting [29]; 0.991 under setting [30]; 0.922 under setting [31]. Moreover, the normalized growth by setting is: under setting [32], 0.988; under setting [19], 1.04; under setting [8], 0.982; under setting [9], 0.98; under setting [33], 0.932; under setting [13], 0.98. In addition, the normalized growth under setting [34] was 0.967; the normalized growth under setting [15] is 0.971; the normalized growth under setting [16] was 1.08; the normalized growth under setting [35] is 0.943; the normalized growth (S. cerevisiae strains, strain wild type, stronger effect = lower value) is 0.965.
